In the library only some 7.3% were active in any assay of this set; here they are far more common.
NPC1 promoter act = activators of NPC1 promoter. Huh7 NPC1 promoter luciferase reporter, 24 h. Potency, µM (doses to about 9.22 µM), inactives show at the top dose activation, hits mostly activators. 320,000 tested, 2.4% active. AID 485313; note: % of control where 0% means no effect; nearly all actives have a fitted effect of over 60% in size
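In 1536-well qHTS, Huh7 cells harboring an NPC1 promoter–luciferase construct received compound for 24 h; activation was quantified by luminescence following luciferase reagent addition.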
KinaseGlo FLuc = counter-screen: inhibitors of Kinase-Glo firefly luciferase. Kinase-Glo luciferase, ATP luminescence, 8 min. 200,000 tested, 0.28% active. Q27757. AID 1379. Potency, µM (doses to about 38.3 µM), for the others: at the highest dose activity change, negative = inhibition, usual class: inhibitors; note: % is set by controls: 0 for no effect and ±100 for the full control effect; nearly all actives have a fitted effect of over 60% in size
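Light output from Kinase-Glo luciferase with luciferin and 10 uM ATP in 50 mM imidazole pH 7.2, KCl, MgCl2, Tween 20, BSA; compound pin-delivered, 8-min ambient incubation, then luminescence read.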
SMN2 splice enh = SMN2 splice variant enhancement; HEK293 SMN2-luciferase splicing reporter, luminescence, 30-36 h; Potency, µM (doses to about 46.1 µM), inactives show at the highest dose activity change, positive = activation, usual class: activators; 210,000 tested, 2.8% active; note: % of control where 0% means no effect; nearly all actives have a fitted effect of over 55% in size
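qHTS luciferase splicing reporter: luminescence rises when SMN2 exon 7 is included in transfected HEK293 cells. Compound exposure lasted 30-36 h at 37C, with 4.5 mM final sodium butyrate as control, followed by a ONE-Glo read.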
ELG1 genotoxic = induces genotoxicity in HEK293T cells with luciferase-tagged ELG1 | HEK293T ELG1-luciferase reporter, luminescence, 16 h | Potency, µM (top dose mostly 46 µM), inactives show at the top dose activity change, positive = activation, most hits filed as activators | 330,000 tested, 1.3% active | AID 504466; note: % of control where 0% means no effect; nearly all actives have a fitted effect of over 60% in size
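HEK293T cells expressing luciferase-tagged ELG1 were treated with compound or DMSO for 16 hr at 37°C. Luciferase activity was then read after 30 min with ONE-Glo at room temperature; rising signal flags genetic stress.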
Rab9 promoter act = activates the Rab9 promoter. AID 485297. Potency, µM (titrated, usually from 9.22 µM), without a hit: at the top dose activation, negative = inhibition, most hits filed as activators. 320,000 tested, 2.8% active. Huh7 Rab9 promoter-luciferase reporter, luminescence, 24 h; note: % of control where 0% means no effect; nearly all actives have a fitted effect of over 60% in size
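Steps: seed 1500 Huh7 Rab9-luc cells per well, rest 2 h at 37 °C; add compound in DMSO; incubate 24 h; add luciferase reagent, 10 min ambient; read luminescence.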
FLuc modulator = counter-screen for miR-21 project: firefly luciferase inhibitors or activators; purified FLuc, Km substrates, luminescence inhibition; AID 588342; 360,000 tested, 6.9% active; P08659; Potency, µM (top dose mostly 57.5 µM), without a hit: at the top dose activity change, negative = inhibition, hits mostly inhibitors;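 note: plate controls were vehicle for no effect and reference inhibitor for full effect; nearly all actives have a fitted effect of over 55% in size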
Target sequence (P08659 whole entry, looked up): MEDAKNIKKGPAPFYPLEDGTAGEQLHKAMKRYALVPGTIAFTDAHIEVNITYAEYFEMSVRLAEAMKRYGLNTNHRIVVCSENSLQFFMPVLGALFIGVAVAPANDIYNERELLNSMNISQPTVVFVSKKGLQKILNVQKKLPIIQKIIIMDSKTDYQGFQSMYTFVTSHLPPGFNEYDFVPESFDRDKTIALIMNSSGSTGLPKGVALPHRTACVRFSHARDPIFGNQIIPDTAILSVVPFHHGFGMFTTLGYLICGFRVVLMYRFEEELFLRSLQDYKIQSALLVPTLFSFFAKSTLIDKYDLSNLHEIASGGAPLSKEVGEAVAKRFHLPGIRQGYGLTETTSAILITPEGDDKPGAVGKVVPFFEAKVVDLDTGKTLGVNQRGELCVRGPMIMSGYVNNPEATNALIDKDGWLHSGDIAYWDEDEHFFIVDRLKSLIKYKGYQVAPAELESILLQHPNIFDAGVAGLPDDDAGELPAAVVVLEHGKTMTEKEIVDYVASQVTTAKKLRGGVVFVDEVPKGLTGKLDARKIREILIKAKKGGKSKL
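Purified P. pyralis luciferase, 10 nM final, with Km-level 10 uM D-luciferin and 10 uM ATP in 50 mM Tris acetate pH 7.5, 10 mM Mg acetate, 0.01% Tween-20, 0.05% BSA; 6-point qHTS titration about 60 µM downward; luminescence read.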
* = called active by the depositor; ? = inconclusive; . = not tested or not shown; ! = not confirmed by another sample; [ ] = dose if it differs, or a comment. Calls come from the whole dose curve; as a rule, active = well fitted curve in the direction sought with a large enough effect; inconclusive = small, poorly fitted or top-dose-only effect, or another doubt; inactive = no such curve, though single readings can be large; an effect the other way counts as inactive or inconclusive. Potency is the fitted concentration of half-maximal effect.

SMILES	NPC1 promoter act	KinaseGlo FLuc	SMN2 splice enh	ELG1 genotoxic	Rab9 promoter act	FLuc modulator
COc1ccc(/C=C2\SC(=O)N(CC(=O)N(C)C3CCS(=O)(=O)C3)C2=O)cc1 (centres undefined)	12%	.	.	7%	13%	?
COc1ccc(-c2nc3ccccc3n2OC(C)C(=O)O)cc1 (centres undefined)	-2%	-2%	.	?	0%	11µM*
COc1cc(C=C(c2nc3ccccc3s2)c2nc3ccccc3s2)ccc1O	-1%	0%	-13%	1%	-5%	?
CCN(CC)S(=O)(=O)c1ccc2c(c1)c(=O)c(C(=O)N1CCN(c3ccc(OC)cc3)CC1)cn2C	.	.	1%	.	.	-11%
CNC(=O)/C(C#N)=C\c1ccc(CNS(=O)(=O)c2ccccc2)o1	0%	-1%	0%	0%	6%	0%
CC(C)(C)Cc1nnc(NC(=O)c2ccc3c(c2)OCO3)s1	2.2µM*	.	.	?	2.2µM*	?
CCCc1cc(C(=O)Nc2ccc(C(C)=O)cc2)no1	8%	-4%	-34%	?	17%	?
CN(C)C=NC(=O)c1cc(C(=O)c2ccc(C(C)(C)C)cc2)c[nH]1	1.1µM*	7%	3.2µM*	2.9µM*	1.1µM*	9.5µM*
COc1ccc(C(=O)Nc2ccc(C(=O)N3CCOCC3)cc2)cc1OC	1%	.	.	?	9%	?
CCc1ccc(S(=O)(=O)Nc2cc3c(cc2C)n(C)c(=O)n3C)cc1	-32%	.	.	?	-34%	3%
Cc1cc(C)c(NC(=O)Cn2c(=O)n(CCC(=O)NCc3ccccc3Cl)c(=O)c3sccc32)c(C)c1	.	.	0%	.	.	5%
O=C(CCC(=O)n1ncc2ccccc21)N1CCCCC1	1%	.	.	0%	3%	?
Cc1cc(C(=O)Nc2sc(C)c(-c3ccc(F)cc3)c2C(N)=O)no1	3.2µM*	-4%	13%	?	3.2µM*	1.2µM*
Cc1ccc(OCC(=O)NCC(c2ccc(Cl)cc2)N2CCCCC2)cc1 (centres undefined)	.	.	.	.	.	-9%
Cc1csc(NC(=O)COc2ccc3c(c2)CCC3)n1	?	.	.	?	3.5µM*	12µM*
O=C(Nc1ccc2ccccc2n1)c1ccccc1Cl	0.71µM*	.	.	?	0.56µM*	1.3µM*
O=C(COc1ccccc1)N1CCc2ccccc21	?	-4%	14µM*	?	1.3µM*	5.4µM*
CC(=O)Nc1nnc(SCc2ccccc2F)s1	27%	-3%	?	?	?	-18%
Cc1cc(C)n(-c2nnc3c4ccccc4n(C)c3n2)n1	1.4µM*	.	.	?	2.5µM*	4.8µM*
O=C(COc1cc2oc(=O)cc(-c3ccccc3)c2cc1Cl)NCC1CCC(C(=O)O)CC1 (centres undefined)	2%	.	.	9%	-4%	?
COC(=O)Cc1c(C)nc2nc(-c3ccc(OC)cc3)[nH]n2c1=O	12%	-26%	-9%	?	1%	15µM*
COc1ccc(NC(=O)c2cccc(OS(=O)(=O)N(C)C)c2)cc1	1.6µM*	-3%	11µM*	9%	2µM*	6µM*
Cc1ccc(-n2cnc3sc(C)c(C)c3c2=O)cc1	?	2%	13µM*	?	2.5µM*	?
O=C(N/N=C/c1cccs1)c1ccc2nc[nH]c2c1	23%	-3%	0%	?	25%	?
O=c1c2ccccc2nnn1CSc1ccc2c(c1)OCCO2	1.6µM*	-6%	7.1µM*	18%	1.8µM*	9.5µM*
SMILES	NPC1 promoter act	KinaseGlo FLuc	SMN2 splice enh	ELG1 genotoxic	Rab9 promoter act	FLuc modulator
O=C(/C=C/c1ccc(OCCCF)cc1)N1CCOCC1	?	.	.	?	?	24µM*
COc1cccc2sc(N(C)c3ccccc3)nc12	1.3µM*	-10%	8.9µM*	1.6µM*	0.5µM*	0.85µM*
O=C(Nc1ccccc1C(F)(F)F)c1ccc(F)c(S(=O)(=O)N2CCc3ccccc3C2)c1	.	.	.	.	.	-1%
CCOC(=O)C1=C(COC(=O)c2cccc(N(C)C)c2)NC(=O)NC1C (centres undefined)	?	.	.	?	2.8µM*	24µM*
O=C(CCCc1ccccc1)NC12CC3CC(CC(C3)C1)C2	3.2µM*	.	.	?	2.2µM*	9.5µM*
COc1ccccc1N1CCN(C(=O)CCn2cnc3onc(-c4ccc(F)cc4)c3c2=O)CC1	.	.	.	.	.	-6%
Cc1ccc2nc(-c3cccc(N)c3)oc2c1	0.89µM*	-26%	?	1.6µM*	3.5µM*	0.21µM*
COC(=O)c1ccc(OCC2c3cc(OC)c(OC)cc3CCN2C(=O)c2cccc(C)c2)cc1 (centres undefined)	.	.	.	.	.	-10%
Cc1cccc([C@H]2[C@@H]3C=CC(C)C[C@@H]3C(=O)N2Cc2ccccc2)c1 (some centres undefined)	.	2%[39.9 µM]	.	.	.	.
CC(NC(=O)c1ccc(Nc2nc3ccccc3n3nnnc23)cc1)c1ccccc1 (centres undefined)	.	.	18%	.	.	-2%
c1ccc(-n2cnc3cc(NCc4ccncc4)ccc32)cc1	22%	23%	-96%	1%	?	24µM*
COc1ccc(-c2nnc(SCC(=O)N3CCOCC3)o2)cc1OC	-2%	1%	12%	-1%	-2%	-2%
c1cncc(-c2csc(NCc3ccco3)n2)c1	22%	-9%	21%	15%	25%	?
O=c1[nH]c2ccccc2nc1/C=C/c1ccc(O)cc1	?	-7%	.	?	3.5µM*	6.7µM*
Cc1ccc(OC(=O)c2ccc3nc(C)sc3c2)cc1	0.79µM*	2%	14µM*	2.9µM*	0.63µM*	2.4µM*
COc1ccc2nc(NC(C)=O)sc2c1	2.2µM*	-9%	14µM*	?	2.5µM*	12µM*
O=S(=O)(Nc1ccc(-c2cn3ccccc3n2)cc1)c1ccccc1	25%	.	.	?	23%	13µM*
COc1ccc(NC(=O)N2CCc3nc(-c4ccc(OC)cc4C)c4c(c3C2)CO[C@@H](c2ccccc2)C4)cc1	.	0%[7.66 µM]	4%[9.22 µM]	.	.	.

Compound activity (PubChem BioAssay)
